Common to all, as to test: NCI-60 one-dose screen, 48 h (100 = growth as untreated, 0 = no growth, -100 = all killed)
Assay [1] deals with SR leukemia. The note with it: 10 µM unless noted.
The subject of assay [2] is RPMI-8226 leukemia. The note with it: 10 µM unless noted.
Assay [3] concerns OVCAR-8 ovarian. The note with it: 10 µM unless noted.
Assay [4] has as its system OVCAR-4 ovarian. As to conditions: 10 µM.
Assay [5] concerns SK-OV-3 ovarian. The note with it: 10 µM unless noted.
Assay [6] has as its system IGROV1 ovarian. The note with it: 10 µM unless noted.
Assay [7] relates to HS 578T breast. The note with it: 10 µM unless noted.
The test system of assay [8] is NCI/ADR-RES ovarian. The note with it: 10 µM unless noted.
Assay [9] has as its system T-47D breast. The note with it: 10 µM unless noted.
Assay [10] concerns BT-549 breast. The note with it: 10 µM unless noted.
Assay [11] concerns MDA-MB-435 melanoma. The note with it: 10 µM unless noted.
In assay [12] the test system is SW-620 colon. The note with it: 10 µM unless noted.
The subject of assay [13] is MCF7 breast. As to conditions: 10 µM unless noted.
Assay [14] has as its system HCT-116 colon. As to conditions: 10 µM unless noted.
The subject of assay [15] is HCC-2998 colon. The note with it: 10 µM unless noted.
The subject of assay [16] is KM12 colon. The note with it: 10 µM unless noted.
For assay [17], the system named is OVCAR-3 ovarian. As to conditions: 10 µM unless noted.
The test system of assay [18] is OVCAR-5 ovarian. As to conditions: 10 µM unless noted.

About 83,000 compounds went through this panel and 20% of them were active in at least one assay; those are over-represented in the sample as a whole.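 Activity criterion: percent growth below 10, measured after cells in 96-well plates were exposed to a single compound concentration for 48 hours.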 Unmarked numbers belong to inactive results. Active and inactive are the calls of the source.

As to `CCOc1ccccc1/C=N\Nc1ccc(S(=O)(=O)c2ccc(N/N=C/c3ccccc3OCC)cc2)cc1`, the growth in assay [1] was 94.8%; in [2], 81.3%; in assay [3], 93.1%; in assay [4], 96.6%; in assay [5], 87.6%; in [6], 76%. Further, the growth in [7] was -24.9% (active); in assay [8], 92.8%; in assay [9], 75.6%; in assay [10] it was 83.4%; in assay [11], 99.3%; in [12] it was 97.9%. Besides, the growth was 79.1% in assay [13], 87.5% in [14], 107% in assay [15] and 91.5% in assay [16].
Turning to `O=c1[nH]cnc2c1ccn2C1OC(CO)C(O)C1O` (stereo unspecified), the growth was 58.1% in assay [1]; 58% in assay [2]; 31.4% in [3]; 24.5% in [4]; 39.3% in assay [5]; 48.7% in [6]. Moreover, the growth in [17] is 64.7%; in assay [7], 74.6%; in assay [8] it was 31.1%; in assay [9] it was 54.1%; in assay [10] it was 75.8%; in assay [12], 33.5%. In addition, the growth was 24.9% in assay [13], 54.9% in assay [14], 69.3% in [15] and 75.1% in [16].
For the molecule `CC1(C)C(=O)/C(=C\c2cccnc2)C[C@]2(C)[C@H]3CC[C@@H]4[C@H]5[C@H](C(=O)/C=C/c6cccnc6)CC[C@]5(C(=O)O)CC[C@@]4(C)[C@]3(C)CC[C@@H]12`, the growth in assay [1] is 25.8% [100 µM]; in [2], -27% [100 µM] (active); in assay [3], 0.147% [100 µM] (active); in assay [18], -49% [100 µM] (active); in assay [5], -68.5% [100 µM] (active); in assay [6], -34.3% [100 µM] (active). The growth in assay [7] is -0.172% [100 µM] (active); in [8], -1.33% [100 µM] (active); in assay [9], -10% [100 µM] (active); in assay [11], -78.2% [100 µM] (active); in assay [12] it was -21.8% [100 µM] (active); in [13] it was -41.9% [100 µM] (active). Further, the growth in assay [14] was -56.7% [100 µM] (active); in assay [15] it was -76.4% [100 µM] (active); in assay [16], -82.1% [100 µM] (active).
Turning to `FC(F)(F)c1ccc2c(c1)Sc1ccccc1N2`, the growth in [1] was 89.5%; in assay [2] it was 92.7%; in assay [3] it was 96.7%; in assay [4], 97%; in assay [5], 105%; in [6], 92.6%. For the same molecule, the growth in [7] is 85.5%; in assay [8], 104%; in assay [9], 77.7%; in assay [10], 93.3%; in assay [11], 97.1%; in [12], 100%. In addition, the growth is 95.4% in assay [13], 100% in assay [14], 102% in assay [15] and 95% in [16].
Regarding `O=C(N/N=C1\c2ccccc2-c2cccc(C(=O)O)c21)c1ccc(O)cc1`, the growth in [1] was 110%; in assay [2] it was 94.2%; in [3], 97.4%; in assay [4], 101%; in assay [5] it was 101%; in [6], 97.6%. Also, the growth was 96.6% in assay [17]; 82% in assay [7]; 99.8% in assay [8]; 104% in [9]; 83.7% in assay [10]; 99.1% in [11]. The growth in assay [12] was 84.3%; in [14] it was 99.4%; in [15] it was 98.9%; in assay [16] it was 105%.
In the case of `[2H]C1([2H])CCN(C(=O)C2CC2)c2cc(NS(=O)(=O)c3ccc(-c4cccc(C(N)=O)c4)cc3)ccc21`, the growth is 38.1% in [1]; 37.1% in [2]; 53.9% in assay [3]; 60.6% in assay [18]; 26.1% in assay [5]; 32.4% in [6]. Further, the growth is 18.7% in [7]; 95% in assay [8]; 19.5% in [9]; 79% in assay [10]; -11.2% (active) in [11]; 31% in assay [12]. For the same molecule, the growth was 21.4% in [13], 81.5% in assay [14], 60.1% in assay [15] and 19.8% in assay [16].
Regarding `COc1cccc(-c2[nH]c(=S)ncc2C(=O)c2ccccc2)c1`, the growth in assay [1] is 28.3%; in assay [2], 113%; in assay [3], 97.4%; in [4], 94.9%; in [5] it was 107%; in assay [6] it was 77.2%. For the same molecule, the growth in assay [17] is 83.2%; in assay [8], 91.8%; in [9], 104%; in [10], 73.9%; in [11] it was -20% (active); in assay [12] it was 66.6%. Further, the growth was 69.8% in assay [13], 61.3% in [14], 102% in assay [15] and 51.5% in [16].

The values above are taken from PubChem BioAssay (NCI).
